Test results taken from PubChem BioAssay (NCI).
Values joined by “and” are separate entries in the source; they are usually repeats but may differ in a detail not shown here. Equal entries are not always repeated. Compounds without any hit were thinned out: in the full panel of roughly 83,000, 20% have a hit.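 Method: cells in 96-well plates; compound added at one concentration; 48 h incubation; percent growth measured; values under 10 scored active.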 A number with no mark means an inactive call. Active and inactive are the calls of the source.

System: MDA-MB-468 breast
Assay: NCI-60 one-dose screen, 48 h (100 = growth as untreated, 0 = no growth, -100 = all killed)
Settings: 10 µM unless noted

**Q.** With `COc1cccc(-c2nn(-c3ccccc3)cc2-c2ccnc(-c3cccnc3)c2)c1` as the molecule, how does the growth read?
**A.** The growth was 80.4%.

**Q.** With `O=C(Cn1c(=O)sc2ccccc21)NNS(=O)(=O)c1ccccc1[N+](=O)[O-]` as the molecule, how does the growth read?
**A.** Its growth is 107%.

**Q.** With `COc1ccc(-c2nc3ccc(-c4nc5ccc(N6CCN(c7ccc(F)cc7)CC6)cc5[nH]4)cc3[nH]2)cc1OC` as the molecule, how does the growth read?
**A.** Its growth is 67.4%.

**Q.** With `CN1CCc2c(Sc3ccc(C(=O)NO)cc3)c3ccccc3n2C1` as the molecule, how does the growth read?
**A.** Its growth is 21%.

**Q.** Which growth does the source give for `C=CC(=O)Nc1cccc(-c2nc(SC)nc(NCCN3CCOCC3)c2C#N)c1` here?
**A.** The growth was 97.8%.

**Q.** Which growth does the source give for `Brc1ccc(-c2cn3ccnc3c(-c3ccc(Br)cc3)n2)cc1` here?
**A.** Its growth is 33.2%.

**Q.** With `COc1cc(-c2cc3ncccc3c3[nH]c(=O)c4cccnc4c23)cc(OC)c1OC` as the molecule, how does the growth read?
**A.** The growth was -10.5% (active).

**Q.** Which growth does the source give for `CCN1CCN(c2nc(NNC(=O)c3ccccc3)nc(N3CCN(C(c4ccccc4)c4ccccc4)CC3)n2)CC1` here?
**A.** The growth was 7.71% (active).

**Q.** For `CCN(CC)CCCC(C)N/C(c1cccc(OC)c1)=c1\c(=O)[nH]n(-c2c3ccccc3nc3ccccc23)c(=O)\c1=C(/NC(C)CCCN(CC)CC)c1cccc(OC)c1` (configuration not stated), which growth is on record?
**A.** Its growth is -56.2% (active).

**Q.** `COc1ccc(-c2nnc(SCC(=O)c3ccccc3)o2)cc1` was tested. Which growth did it give?
**A.** Its growth is 91.5%.

**Q.** With `CCOC(=O)n1cc(-c2nonc2-c2cn(C)c3ncccc23)c2cc(F)ccc21` as the molecule, how does the growth read?
**A.** The growth was -7.17% (active).

**Q.** `CCN(CC)CCCC(C)NCC(=O)NC(c1ccc2c(c1)OCO2)c1cc(Cl)c2cccnc2c1O` (configuration not stated) was tested. Which growth did it give?
**A.** The growth was 16.6%.

**Q.** Which growth does the source give for `COc1ccc(-c2nc3c(N)c(CO)cnc3s2)cc1` here?
**A.** The growth was 57.6%.

**Q.** For `Nc1ccc2c(c1)C(=O)C(=O)c1c-2nc2ccccn12`, which growth is on record?
**A.** The growth was -38.2% (active).

**Q.** Which growth does the source give for `Cn1cc2c(=O)nc3c(-c4nc5ccccc5[nH]4)n[nH]n3c2n1` here?
**A.** The growth was 83.3%.

**Q.** With `O=c1cc(-c2ccccc2)[nH]c2ccccc12` as the molecule, how does the growth read?
**A.** Its growth is 59.5%.

**Q.** How did the growth turn out when `CCN(CC)S(=O)(=O)c1ccc(O)c(NC(=O)c2[nH]c(C)c(C(C)=O)c2CCc2ccc(Cl)cc2)c1` was run?
**A.** Its growth is 19.8%.

**Q.** `CC1=C2[C@@H](CC1)[C@]1(C)O[C@@](C(C)C)(C[C@H]1OC(=O)[C@H](C)O)[C@H]2OC(=O)/C=C/c1ccccc1` was tested. Which growth did it give?
**A.** Its growth is 86.9%.

**Q.** With `Cc1nc(C)c(C(=O)O)cc1C(=O)O` as the molecule, how does the growth read?
**A.** Its growth is 109%.

**Q.** With `C[C@H]1[C@H](C)CC[C@]2(COC(=O)CCC(=O)O)CC[C@]3(C)C(=CC[C@@H]4[C@@]5(C)CCCNC(C)(C)[C@@H]5CC[C@]43C)[C@H]12` as the molecule, how does the growth read?
**A.** Its growth is 69% [100 µM].

**Q.** `CC(=O)c1nn(-c2ccccc2)/c(=N\N=C\c2coc3ccc(F)cc3c2=O)s1` was tested. Which growth did it give?
**A.** The growth was 115%.

**Q.** With `O=[N+]([O-])c1c(S(=O)(=O)O)cc2cc(S(=O)(=O)O)ccc2c1[N+](=O)[O-]` as the molecule, how does the growth read?
**A.** The growth was 111%.

**Q.** With `O=C(O)C1CCCCN1c1nc(Cl)nc(Cl)n1` (configuration not stated) as the molecule, how does the growth read?
**A.** The growth was 102%.

**Q.** With `NC(=S)N/N=C/c1cc(-c2cccc(N)c2)ccn1` as the molecule, how does the growth read?
**A.** Its growth is -11.8% (active).

**Q.** For `CC1(C)CC(=O)C2=C(C1)Nc1cc3c(cc1C2c1ccc(F)cc1)OCO3` (configuration not stated), which growth is on record?
**A.** The growth was 71.4%.

**Q.** For `CCCCn1c(C)nc2ccc(Nc3nc(N4CCN(C)CC4)nc4nc[nH]c34)cc21`, which growth is on record?
**A.** Its growth is 82.2%.

**Q.** `COc1c(C(=O)Nc2ccc(C)c(Br)c2)ccc2ccccc12` was tested. Which growth did it give?
**A.** Its growth is 87.9%.

**Q.** `COc1cc(C2C=C(C)N=C3SC=C(C)N32)cc(OC)c1OC` (configuration not stated) was tested. Which growth did it give?
**A.** The growth was -74.2% (active).

**Q.** With `O=C(/C=C/c1cccs1)Nc1ncc(Cc2ccc(Cl)c(Cl)c2)s1` as the molecule, how does the growth read?
**A.** Its growth is 58.2%.

**Q.** With `c1ccc2c(-c3nc(-c4c[nH]c5ccncc45)cs3)c[nH]c2c1` as the molecule, how does the growth read?
**A.** The growth was -9.84% (active).

**Q.** `C=C(C)[C@@H]1CC[C@]2(C(=O)NCCCN(CCC#N)CCC#N)CC[C@]3(C)[C@H](CC[C@@H]4[C@@]5(C)CCC(=O)C(C)(C)[C@@H]5CC[C@]43C)[C@@H]12` was tested. Which growth did it give?
**A.** Its growth is 116% and 90.6%.

**Q.** Which growth does the source give for `O=C(Nc1cccc(-n2cc(-c3ccncc3)c(-c3ccc(Cl)c(O)c3)n2)c1)Nc1ccc(Cl)c(Cl)c1` here?
**A.** The growth was 2.25% (active).

**Q.** How did the growth turn out when `Cn1c(/C(C#N)=C/c2ccc3ccccc3c2)cc2ccccc21` was run?
**A.** The growth was -3.16% (active).

**Q.** Which growth does the source give for `Cc1c(Cl)cccc1NC(=O)c1sc2nc3c(cc2c1N)CCCCC3` here?
**A.** The growth was 22.4%.

**Q.** For `Cc1cc2ccccc2cn1`, which growth is on record?
**A.** The growth was 96.6% and 102%.

**Q.** For `COC(OC)c1ccccc1`, which growth is on record?
**A.** Its growth is 107%.

**Q.** For `O=C(Cn1c2ccccc2c2ccncc21)N/N=C/c1cc(O)c(O)c(O)c1`, which growth is on record?
**A.** The growth was 111%.
